Values without a mark were called inactive. Calls of active or inactive are those of the source. Rule as the data show it, unless noted: active = inhibition above about 36%; inactive = the rest.
Key:
[1] = system: transactivating tegument protein VP16 (Human herpesvirus 1); assay: compounds suppressing VP16-driven luciferase signal – cell-based, luminescence, single concentration, counter-screen for SRC2 inhibitor project (AID 652007); settings: cell-based VP16 transactivation luciferase reporter, at 8.9 µM, active compounds read high
[2] = biological target: Nuclear receptor coactivator 2 (Homo sapiens) (UniProt Q15596); assay: inhibition of GAL4-SRC2 driven luciferase expression – cell-based, luminescence, HEK293, triplicate, confirmation (AID 652008;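 active = mean inhibition above 46.5%, the solvent-only control mean plus 3 SD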;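 also: 0% = DMSO-treated cells and 100% = Gossypol at 36 µM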); settings: HEK293 GAL4-SRC2 luciferase reporter, at 8.9 µM, active compounds read high
Chain of Nuclear receptor coactivator 2 (Homo sapiens) (Q15596 whole entry, looked up, the tested form may be a part): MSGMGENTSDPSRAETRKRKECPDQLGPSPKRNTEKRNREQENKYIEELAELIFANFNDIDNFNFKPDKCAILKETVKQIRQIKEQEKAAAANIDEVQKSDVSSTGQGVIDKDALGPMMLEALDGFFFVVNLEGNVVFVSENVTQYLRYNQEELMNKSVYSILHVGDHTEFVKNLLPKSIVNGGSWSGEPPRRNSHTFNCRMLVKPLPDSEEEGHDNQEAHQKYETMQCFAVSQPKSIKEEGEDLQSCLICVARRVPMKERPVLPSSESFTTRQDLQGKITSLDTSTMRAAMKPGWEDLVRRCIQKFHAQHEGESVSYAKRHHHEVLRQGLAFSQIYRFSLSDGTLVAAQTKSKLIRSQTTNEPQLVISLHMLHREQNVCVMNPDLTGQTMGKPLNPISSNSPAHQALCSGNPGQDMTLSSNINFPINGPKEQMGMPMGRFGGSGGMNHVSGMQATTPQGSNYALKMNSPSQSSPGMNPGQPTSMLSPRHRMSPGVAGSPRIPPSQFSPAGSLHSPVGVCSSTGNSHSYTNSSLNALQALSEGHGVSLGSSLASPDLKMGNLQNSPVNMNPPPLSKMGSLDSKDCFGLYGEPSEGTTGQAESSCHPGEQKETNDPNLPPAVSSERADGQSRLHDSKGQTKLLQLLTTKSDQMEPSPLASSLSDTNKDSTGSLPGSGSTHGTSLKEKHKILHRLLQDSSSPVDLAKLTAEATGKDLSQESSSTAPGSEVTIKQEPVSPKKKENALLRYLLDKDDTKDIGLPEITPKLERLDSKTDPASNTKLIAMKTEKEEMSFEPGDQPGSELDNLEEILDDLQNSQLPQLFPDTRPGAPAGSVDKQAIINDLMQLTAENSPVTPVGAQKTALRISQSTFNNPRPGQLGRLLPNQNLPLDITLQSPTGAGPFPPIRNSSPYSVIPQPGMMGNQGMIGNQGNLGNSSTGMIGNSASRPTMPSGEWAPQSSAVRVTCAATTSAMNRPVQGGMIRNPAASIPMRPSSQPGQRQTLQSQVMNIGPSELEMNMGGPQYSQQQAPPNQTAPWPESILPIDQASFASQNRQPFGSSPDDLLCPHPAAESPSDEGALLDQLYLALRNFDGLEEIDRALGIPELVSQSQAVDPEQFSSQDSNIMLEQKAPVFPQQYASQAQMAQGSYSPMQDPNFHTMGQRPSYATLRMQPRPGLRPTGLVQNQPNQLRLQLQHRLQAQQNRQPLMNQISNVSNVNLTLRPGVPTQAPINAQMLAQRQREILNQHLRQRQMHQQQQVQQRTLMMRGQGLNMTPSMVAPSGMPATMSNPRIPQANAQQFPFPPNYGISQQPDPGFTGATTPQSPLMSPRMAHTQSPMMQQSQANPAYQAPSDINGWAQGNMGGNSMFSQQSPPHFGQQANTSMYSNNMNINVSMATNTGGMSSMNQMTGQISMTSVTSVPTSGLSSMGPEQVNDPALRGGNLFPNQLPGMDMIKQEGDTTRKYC

Compound | inhibition [1] | inhibition [2]
CCN(CC)S(=O)(=O)c1cccc(C(=O)N/N=C/c2cccc(O)c2O)c1 | -46.8% | -7.21%
CCC1CN(C(=O)NCc2cccc(OC)c2)c2ccccc2O1 (stereo not given) | -11.8% | -14.7%
COc1ccc(C(=O)N/N=C\c2coc3ccc(Cl)cc3c2=O)cc1 | 3.52% | 5.31%
Cc1cc(C(=O)C(C)OC(=O)c2ccc(NC(=O)CC#N)cc2)c(C)n1-c1ccccc1 (stereo not given) | -36% | 26.3%
CCc1ccc(/C=C2\SC(=S)N(CCCC(=O)Nc3cc(C)on3)C2=O)cc1 | 28.9% | 73.4% (active)
Oc1cc2ccccc2cc1-c1nnc2n1-c1ccccc1SC2 | 5.09% | 3.52%
Fc1ccc(-c2nnc(NC3=NCCCCC3)o2)cc1 | -10.8% | 31.4%
CN(c1ccc(F)cc1)S(=O)(=O)c1ccc(Cl)c(C(=O)Nc2ccncc2)c1 | -3.83% | 26.5%
C=CCc1cccc2cc(C(=O)Nc3ccc(CC(=O)O)cc3)c(=O)oc12 | 12% | 25.6%
Cc1cc(=O)oc2cc(OCC(=O)NC3CCCC3)ccc12 | -12.6% | -25.6%
O=C(Nc1ccnn1C1CCN(C(=O)c2ccc(Cl)cc2)CC1)C1CC1 | -6.97% | -7.33%
COC(=O)c1ccc(-c2nc3cc(N)ccc3o2)cc1 | -20.4% | 49.8% (active)
O=S(=O)(c1ccc2c(c1)OCCO2)N1CCN(c2ncnc3sccc23)CC1 | 6.15% | 36.6%
CCOC(=O)N1C(=O)[C@@](c2ccc(Cl)cc2)(C(C)C)N1C(=O)OCC | -14% | 16.6%
CC(C)(CO)CNC(=O)CCc1nnc(-c2ccc(-c3ccccc3)cc2)o1 | 0.83% | -13.5%
CCN(CC(=O)Nc1cc(Cl)ccc1C)C(=O)C1CCN(c2ncnc3sc(C)c(C)c23)CC1 | 8.26% | 20.7%
CN1c2ccccc2C(C)(C)C12C=Cc1cc(O)ccc1O2 (stereo not given) | -7.85% | 23.8%
COn1c2c(c3c4nonc4ccc31)CCCC2 | 0.98% | 18.7%
Cc1ccc(CN2CCC(C(=O)Nc3ccc(Oc4cccnc4)cc3)CC2)cc1 | 7.59% | -0.58%
O=C(COC(=O)c1cc(S(=O)(=O)N2CCOCC2)ccc1F)NCc1ccc2c(c1)OCO2 | -10.1% | -5.62%
COc1ccc(OC)c(C2C(C#N)=C(N)Oc3c2c(C)nn3-c2cccc(Cl)c2)c1 (stereo not given) | 3% | 4.46%
O=[N+]([O-])c1ccc(Sc2nnnn2-c2ccccc2)nc1 | 12.5% | 40.7%
O=C(OC12CCCN(C1)/C(=C/c1ccncc1)C2)c1ccc(Cl)cc1 (stereo not given) | -7.98% | 25.9%
O=c1[nH]sc2ccccc12 | 7.96% | 8.22%
COc1cccc(/C=C2/SC(=S)N(CCCC(=O)Nc3ccc(O)cc3)C2=O)c1 | 51.1% (active) | 23.7%

Compound | inhibition [1] | inhibition [2]
O=[N+]([O-])c1ccc(Oc2ccc(F)cc2Br)c2ccncc12 | 7.49% | 50.2% (active)
Cc1cc(Nc2ccccc2)n(C(=O)c2ccc(N)cc2)n1 | -71.3% | 0.44%
COc1ccc(C(C(=O)NC2CCCC2)n2c(CSCCOc3ccccc3)nc3ccccc32)cc1 (stereo not given) | 43.5% (active) | 76.4% (active)
O=C(c1ccco1)N1CCN(C(=O)N2c3ccccc3Sc3ccccc32)CC1 | 6.34% | 14.1%
CC(=O)NCCOc1nc(N2CCCCC2)nc(N2CCCCC2)n1 | 0.94% | 12.1%
O=C(N/N=C/c1coc2ccc(Cl)cc2c1=O)c1cc(O)cc(O)c1 | 23.4% | 18.5%
CC1CCc2c(sc3nc(CSc4ncn[nH]4)[nH]c(=O)c23)C1 (stereo not given) | 33% | 35.2%
Cc1cc(N2CCOCC2)c2c(N)cc(C)c(C)c2n1 | -7.44% | -11.2%
O=S1(=O)CCS(=O)(=O)C1c1ccccc1 | 15.8% | -3.12%
O=C1C2CCCN2C(=S)N1C1CCCCC1 (stereo not given) | 1.86% | 3.89%
CC(=O)Nc1cccc(-c2cc(NC(C)=O)c3ncc(-c4ccccc4)n3c2)c1 | -11.4% | 2.68%
COc1cc(NC(=O)CSCC(=O)Nc2cccc(C(F)(F)F)c2)c(Cl)cc1Cl | 5.02% | 5.14%
O=C(NCc1ccco1)/C(=C/c1cccc([N+](=O)[O-])c1)NC(=O)c1ccco1 | -6.26% | -17.7%
Nc1ccc(-c2cc3ccccc3c(=O)o2)cc1 | -7.3% | 79.1% (active)
CCNC(=O)COc1ccc(/C=C2\COc3ccccc3C2=O)cc1OC | 3.8% | 78.1% (active)
O=C(CN1C(=O)c2ccccc2S1(=O)=O)c1ccccc1Cl | 37.8% (active) | 68.9% (active)
Nn1cnnc1SCC(=O)N1CCc2ccccc2C1 | 3.54% | -22.3%
CNC(=O)c1nnsc1S(=O)(=O)c1ccc(Cl)cc1 | 49.1% (active) | 49.1% (active)
CN(Cc1ccccc1F)C(=O)C1CCC(CNS(=O)(=O)c2cccc3cccnc23)CC1 (stereo not given) | 3.95% | -2.23%
Cc1cc2c(cc1C)C(=O)NC(C)(C)C2 | 2.03% | 28.2%
COc1ccc(C(=O)/C=C/Nc2ccccn2)cc1 | 3.41% | 30.8%
Cc1ccc(NC(=O)C2CCN(S(=O)(=O)c3c(C)noc3/C=C/c3ccco3)CC2)nc1 | 11.6% | 22.4%
CCOC(=O)[C@]12CCCC=C1N(Cc1cccc3ccccc13)C(=O)[C@H](CC(=O)N1CCOCC1)C2 | -7.43% | -11%
S=C(NCc1ccc(Cl)cc1)NC1CCN(Cc2ccccc2)CC1 | -17.5% | 19.2%
NC(=O)c1cc(C(=O)c2ccc(Cl)cc2Cl)c[nH]1 | -19.8% | 14.3%

Compound | inhibition [1] | inhibition [2]
CC1CCCc2sc3ncn(N)c(=N)c3c21 (stereo not given) | -0.69% | 1.19%
O=C(CCc1nnc(-c2ccc(-c3ccccc3)cc2)o1)NCCc1ccccn1 | 14.7% | 54% (active)
Cc1ccc2c(c1)N(C(=O)CCC(=O)NCCCN1CCN(C)CC1)CC(C)O2 (stereo not given) | -11.4% | -10.8%
COc1cccc(-c2ncn(CCc3ccccc3OC)c2CC(C)C)c1 | -2.53% | 18.6%
CCC/C(C#Cc1ccsc1)=C1/c2ccccc2C(=O)N1c1ccccc1 | -8.53% | -18.8%
CC(C)CCSc1nc(N)c(C#N)cc1C#N | -75.7% | 17.8%
CC1CCC(C(C)C)C(OCC(O)CN2CCCC(C)C2)C1 (stereo not given) | -4.71% | -16.1%
COc1ccc(CNCCNC(=O)c2cccs2)c(OC)c1OC | 8.76% | 9.01%
Cc1ccc(-c2noc(CCCC(=O)NC3CCCC3)n2)cc1 | 20.1% | 42.4%
O=C(c1ccc(Cl)cc1)C(CN1CCCCC1)c1ccccc1 (stereo not given) | 32.9% | 57.8% (active)
CC(=O)N1/C(=C/c2ccc(N(C)C)cc2)C(=O)c2ccccc21 | 13.3% | 72.6% (active)
CC(=O)Nc1cccc(NC(=O)CSc2nc(C3CC3)nc3ccccc23)c1 | -2.73% | 27.2%
O=C(Nc1nccs1)c1cc2c(s1)CCCCC2 | 0.43% | 38.7%
CCOC(=O)C1CCN(c2ncnc3c2cnn3-c2ccc(OC)cc2)CC1 | -22.3% | 39.2%
CCn1c(C2CCN(S(=O)(=O)c3ccc(OC)cc3)CC2)n[nH]c1=S | -1.12% | -16.9%
CC(C)(C)n1nc(Cc2cccc3ccccc23)c2c(N)ncnc21 | 2.66% | 29.4%
Cc1ccc2nc(-c3cc(N)cc(N)c3)oc2c1 | -8.66% | 38.3%
COc1ccc(C(=O)C(CN2CCCC2)c2ccccc2)cc1 (stereo not given) | 0.75% | 40.2%
O=C(CCCCl)NC(=S)Nc1cc(C(F)(F)F)ccc1N1CCOCC1 | -12.4% | -9.88%
C=C(C(=O)c1ccccc1)C(c1ccccc1)C(C)C(=O)c1ccccc1 (stereo not given) | 28.8% | 31.4%
CCC(C)[C@H](NC(=O)C1CC(=O)N(c2ccc(OC)cc2)C1)C(=O)N1CCCCC1 (stereo not given in full) | 6.37% | 10.3%
CCOC(=O)c1c(NC(=O)/C=C/C(=O)O)sc(C)c1-c1ccc(C(C)(C)C)cc1 | 32.9% | 17.2%
O=C(CCl)Nc1cccc(S(=O)(=O)NC2=NCCC2)c1 | 76.2% (active) | 38.1%
CCOc1ccc(-c2cc(CCCC(=O)NCCCOC)no2)cc1 | 38.5% (active) | 52% (active)
O=C(Cc1ccc([N+](=O)[O-])cc1)Nc1cccc(C(=O)N2CCCCC2)c1 | 13.5% | 23.7%

— PubChem BioAssay
